Hits are enriched below; roughly 0.81% of the tested compounds scored in any of these assays.
TRHR PAM: qHTS for Small Molecule Agonists and Allosteric Enhancers of Human TRH Receptor: Primary Screen for Enhancers. enhancement, % at 2 µM. TRHR cells, fluo-8 calcium fluorescence, EC20 TRH enhancement. Thyrotropin-releasing hormone receptor (Homo sapiens), P34981. 360,000 compounds, 0.66% hits. AID 493056, 2011; in the data active = enhancement above about 30%; also: 0% is about no effect
Target sequence (P34981 whole entry, looked up): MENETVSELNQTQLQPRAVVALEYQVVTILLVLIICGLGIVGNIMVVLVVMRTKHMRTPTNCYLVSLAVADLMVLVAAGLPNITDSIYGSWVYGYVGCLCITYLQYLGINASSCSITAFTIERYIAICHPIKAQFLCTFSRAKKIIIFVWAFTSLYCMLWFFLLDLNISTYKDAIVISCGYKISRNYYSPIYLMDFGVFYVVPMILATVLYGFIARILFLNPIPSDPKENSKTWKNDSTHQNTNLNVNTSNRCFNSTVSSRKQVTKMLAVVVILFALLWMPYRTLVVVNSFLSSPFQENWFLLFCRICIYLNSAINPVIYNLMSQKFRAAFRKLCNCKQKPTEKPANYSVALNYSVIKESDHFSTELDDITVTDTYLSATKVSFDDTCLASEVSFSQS
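TRHR-expressing cells loaded with fluo-8 calcium dye were read kinetically (ex 480/em 530) during compound addition, then stimulated with an EC20 of TRH (10 nM final). Enhancement of the Gq-mediated intracellular calcium response was scored.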
TRHR agonist: qHTS for Small Molecule Agonists and Allosteric Enhancers of Human TRH Receptor: Primary Screen for Agonists | activation, % at 2 µM | TRHR cells, calcium flux fluo-8, FDSS agonist mode | Thyrotropin-releasing hormone receptor (Homo sapiens), P34981 | 360,000 compounds, 0.18% hits | AID 493084, 2011; in the data active = activation above about 30%; also: 0% is about no effect
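Agonist-mode FDSS calcium read (Ex 480/Em 530, 1 s cycles) in 1536-well TRHR cells with fluo-8 dye, after 10-cycle baseline and 23 nL compound addition; TRH at EC20 (10 nM final) added afterwards for the enhancer phase.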
TRPML1 ag: qHTS for Agonists of the Human Mucolipin Transient Receptor Potential 1 (TRPML1); Mucolipin-1 (Homo sapiens), Q9GZU1; TRPML1-expressing cells, Ca2+ dye fluorescence, FDSS; activation, % (concentration not given with the values); 410,000 compounds, 0.12% hits; AID 624414, 2012; in the data active = activation above about 50%; inconclusive = mostly about 30% to 49%; also: 0% is about no effect
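Calcium fluorescence on an FDSS kinetic reader gave the read-out. Tet-induced TRPML1-DL cells were plated overnight, dye-loaded (Ca8 with quencher, 45-90 min, room temperature, dark), then read 110 s after compound addition, and again 110 s after 4uM final 54-4 (EC80).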
TRPML1 blocker: qHTS for Inhibitors of the Human Mucolipin Transient Receptor Potential 1 (TRPML1) | Mucolipin-1 (Homo sapiens), Q9GZU1 | 390,000 compounds, 0.02% hits | TRPML1-inducible cells, Ca2+ dye fluorescence, FDSS; stronger effect = lower value; inhibition of EC80 agonist-evoked calcium signal | activity change, negative = inhibition, % (concentration not given with the values); in the data active = activity change below about -50%; inconclusive = between about -30% and that limit;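 also: stimulus is agonist 54-4 at its EC80 concentration; % is scaled to controls: 0 for no effect and ±100 for the full control effect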
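Tet-induced TRPML1-DL cells loaded with Ca8 no-wash calcium dye were read kinetically on FDSS. Compound addition was followed by EC80 agonist 54-4 (4 uM final); inhibition was read over 110 s.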
Active calls of the source: *; u = inconclusive; x = no result given; ! = a repeat was not active.

SMILES | TRHR PAM | TRHR agonist | TRPML1 ag | TRPML1 blocker
CC(=O)NS(=O)(=O)c1ccc(NC(=O)C2c3ccccc3Oc3ccccc32)cc1 | 33.4* | 1.6 | 0.5 | 4.5
Cc1ccccc1C(=O)NNC(=S)NC(=O)c1ccc(Cl)cc1Cl | -5.0 | 44.5* | 0.1 | -1.6
COc1ccc(N2CCOCC2)c(NC(=O)c2ccc3c(c2)OCO3)c1 | 37.8* | 0.0 | -0.2 | 7.7
Cc1ccc(NC(=O)c2c(F)cccc2Cl)cc1NS(C)(=O)=O | 38.3* | -0.4 | 0.0 | -12.0
CCc1cnc2ccccc2c1/C=C/c1ccc(N(C)C)cc1 | x | x | -0.1 | x
Cc1cc2c(s1)c1cnn(Cc3cccc(Cl)c3F)c(=O)c1n2C | 2.4 | 0.2 | x | x
COc1ccccc1C(=O)NC(=O)COC(=O)CN1C(=O)NC2(CCCCC2C)C1=O (stereo not given) | 3.6 | -0.4 | 1.5 | 22.7
COc1ccc(CNC(=O)CN(C)S(=O)(=O)c2ccc3[nH]c4c(c3c2)CCCC4)cc1 | 46.6* | 0.5 | 3.7 | 49.4
Cc1cc2c(s1)c1cnn(Cc3cc(F)cc(F)c3)c(=O)c1n2C | 2.4 | -0.3 | x | x
Cc1cc(-c2ccc(C(C)C)c(S(=O)(=O)N3CCOc4ccccc43)c2)on1 | -1.6 | 2.6 | 138.7* | -28.0
Cc1ccc(S(=O)(=O)NCC(=O)NCCc2c[nH]c3ccccc23)cc1C | 33.5* | -0.8 | -0.4 | -4.8
O=C(CN1c2ccccc2Sc2ccccc21)NNC(=O)Nc1ccc(Cl)cc1 | 36.8* | 0.1 | 1.2 | -4.7
O=C(O)c1cc(F)c(S(=O)(=O)N2CCN(S(=O)(=O)c3ccc4c(c3)OCCO4)CC2)cc1F | 2.6 | 1.0 | x | x
Cc1ccc(CNC(=O)CSc2ccc(-c3ccccn3)nn2)cc1 | -0.3 | -0.8 | 0.8 | -0.3
CCC[n+]1c(/C=C/c2c(OC)cc(OC)cc2OC)ccc2ccccc21 | x | x | 7.9 | x
COc1ccc(C(=O)Nc2cc(-c3nc4ccccc4s3)ccc2OC)cc1 | -5.0 | 2.0 | 1.2 | -6.4
Cc1ccccc1CN1[C@H](C)[C@H](c2ccccc2)OCCS1(=O)=O | x | x | -0.9 | x
N=c1oc2ccc(Br)cc2cc1C(=O)NCc1ccc(F)cc1 | -12.9 | 0.9 | -0.5 | 10.7
CN(C)c1cccc(-c2nnc(SCC(=O)NCc3ccco3)n2C)c1 | x | x | -0.9 | x
CCN(CC)c1ccc2cc(-c3nnc(-c4ccccc4)o3)c(=O)oc2c1 | 16.4 | 223.7* | 72.2* | -15.4
Cc1cc(C)c(-c2cc(C(=O)Nc3cc(C)ccc3C)[nH]n2)c(O)c1 | 32.7* | 0.0 | 1.2 | -11.6
O=C(c1ccc(F)cc1)N1CCN(c2ccccn2)CC1 | 30.2* | 0.3 | 0.0 | 6.5
COc1cc(NC(=O)C(OC(=O)CNC(=O)c2ccccc2)c2ccccc2)cc(OC)c1 (stereo not given) | 3.9 | -1.0 | x | x
CC1CCN(C(=O)CC(NC(=O)c2ccccc2Cl)c2ccccc2)CC1 (stereo not given) | -0.7 | 0.1 | -0.1 | -6.5
CC1C(c2ccccc2)N(C)C(c2ccccc2)C(C)C1(O)C#Cc1ccccc1 (stereo not given) | 38.6* | 0.9 | 1.9 | 9.1
SMILES | TRHR PAM | TRHR agonist | TRPML1 ag | TRPML1 blocker
Cc1ccc(C)c(NC(=O)CCCN2C(=O)C(c3ccccc3)Oc3cccnc32)c1 (stereo not given) | 53.0* | -0.2 | 1.5 | 0.1
Cc1sc2ncnc(Sc3ccccc3C(=O)O)c2c1C | 34.9* | -0.1 | -0.5 | 0.8
CCC(=O)Nc1ccc(C(=O)Nc2ccc(Br)cc2F)cc1 | 40.5* | 1.6 | -0.2 | -27.9
Cc1cccc(S(=O)(=O)N2CCN(S(=O)(=O)c3ccc4c(c3)OCCO4)CC2)c1 | 2.3 | 1.1 | x | x
O=C([C@@H]1CC=C[C@@H]2CCN(C3CCCCC3)C(=O)[C@@H]21)N1CCOCC1 | x | x | -0.2 | x
CCOc1ccc(NC(=O)COC(=O)c2ccccc2OCc2ccccc2Br)cc1 | x | x | 0.4 | x
Clc1ccc(/C=C/c2ccncc2)cc1Cl | x | x | -0.6 | x
Cc1c(C#N)c(N)nc2c3c(sc12)NC(=O)CC3c1ccccc1 (stereo not given) | 35.9* | -2.0 | 1.7 | -2.4
O=C(CN1C(=O)c2ccccc2S1(=O)=O)Nc1ccon1 | 11.3 | -0.2 | -0.2 | 27.4
O=C(c1ccccc1)C(c1ccccc1)[n+]1csc2ccccc21 (stereo not given) | x | x | -0.4 | x
COc1ccc(NC(=O)COC(=O)c2ccc(-n3cnnn3)cc2)cc1Cl | 30.9* | 0.0 | 0.9 | -12.6
O=C(CNC(=O)c1ccccc1)OC1CCCCC1 | 32.9* | -0.5 | -0.6 | 5.6
Cc1ccc(-n2c(C)cc(/C=N/NC(=O)Cn3c4ccccc4c(=O)c4ccccc43)c2C)cc1 | 32.6* | -0.6 | 0.2 | 30.2
COc1ccc(OC)c(C(=O)COC(=O)CN2C(=O)NC3(CCCCC3C)C2=O)c1 (stereo not given) | 32.9* | -0.4 | 1.5 | 8.7
CC(=O)NCCNc1nc(NCc2cccs2)nc2ccsc12 | x | x | 6.1 | x
CN(C)c1ccc(/C=C/C(=O)c2ccc3c(c2)OCO3)cc1 | 23.5 | 121.4* | 83.9* | -14.1
Cc1ccc2[nH]c(=O)c(CN(Cc3nnnn3Cc3ccccc3)C3CCCC3)cc2c1 | 32.6* | -0.3 | 1.4 | -0.9
CCOC(=O)c1cn(Cc2ccc(C)cc2)nn1 | 3.2 | 0.1 | 0.7 | 5.0
O=C(Nc1nccs1)[C@@H]1CC=C[C@@H]2CCN(C3CCCCC3)C(=O)[C@@H]21 | x | x | -0.7 | x
CCCNC(=O)c1c(NC(=O)c2ccccc2F)sc2c1CCCCC2 | 34.8* | 0.2 | -0.1 | -1.0
N#C/C(=C\c1ccc(-c2ccc(C(=O)O)cc2)o1)c1nc2ccccc2[nH]1 | 3.5 | 30.9*! | 60.8* | 7.0
COc1cc(OC)cc(C(=O)N2CCN(C(=O)c3ccc(-c4ccccc4)cc3)CC2)c1 | 36.1* | 0.0 | 3.7 | 24.2
NC(=O)C1CN(C(=O)c2nn(Cc3ccccc3)c(=O)c3ccccc23)c2ccccc2O1 (stereo not given) | 36.8* | -0.2 | -0.7 | 8.8
CN(C)c1ccc(/C=C2/CCc3ccccc32)cc1 | x | x | 1.8 | x
Clc1ncc(C#Cc2ccccc2)c2ncncc12 | x | x | 3.9 | x
SMILES | TRHR PAM | TRHR agonist | TRPML1 ag | TRPML1 blocker
N#CC(c1ccccc1)(c1ncc(C(F)(F)F)cc1Cl)N1CCOCC1 (stereo not given) | x | x | 0.7 | 1.8
NC(=O)NC(=O)COC(=O)CN1C(=O)C2CCCCC2C1=O (stereo not given) | 35.6* | 0.5 | 0.2 | -6.8
C[C@@H]1[C@H](c2ccccc2)OCCS(=O)(=O)N1Cc1ccc(Cl)cc1 | x | x | -0.1 | x
O=C1CC(c2ccccc2Cl)CC(O)=C1C=NCCCO (stereo not given) | 34.0* | 0.4 | -0.3 | -8.4
O=C(COc1nsnc1N1CCOCC1)N/N=C/c1ccccc1O | 31.9* | 1.6 | 1.0 | -5.3
CN1\C(=C/C=C/C=C/C=[N+](C)C)C(C)(C)c2ccccc21 | 46.5* | 141.8* | 86.3* | 4.6

Assay outcomes from PubChem BioAssay.
